In all, about 370,000 compounds went through this assay and about 2,800 (0.76%) were called active. What follows is part of a selection rich in actives, with near analogues and random picks from the rest. A number with no mark means an inactive call. Rule as the data show it: active = inhibition above about 21%; inactive = the rest.

This passage reports inhibition results from PubChem BioAssay AID687016 (The Scripps Research Institute Molecular Screening Center, 2013).

For the assay, the target named is E3 ubiquitin-protein ligase UHRF1 (Homo sapiens) (UniProt Q96T88). As to the kind of experiment: blockers of UHRF1 binding to methyl-oligo – biochemical, TR-FRET, human UHRF1, single concentration, counter-screen for MBD2 inhibitor project, primary screen (AID 687016).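 Also: UHRF1 SRA domain binding a hemimethylated CpG hairpin DNA probe; 0% = median of test compound wells and 100% = reference inhibitor.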 The note with it: UHRF1 binding to methylated oligo, at 4.4 µM, active compounds read high.
Chain of E3 ubiquitin-protein ligase UHRF1 (Homo sapiens) (Q96T88 whole entry, looked up, the tested form may be a part): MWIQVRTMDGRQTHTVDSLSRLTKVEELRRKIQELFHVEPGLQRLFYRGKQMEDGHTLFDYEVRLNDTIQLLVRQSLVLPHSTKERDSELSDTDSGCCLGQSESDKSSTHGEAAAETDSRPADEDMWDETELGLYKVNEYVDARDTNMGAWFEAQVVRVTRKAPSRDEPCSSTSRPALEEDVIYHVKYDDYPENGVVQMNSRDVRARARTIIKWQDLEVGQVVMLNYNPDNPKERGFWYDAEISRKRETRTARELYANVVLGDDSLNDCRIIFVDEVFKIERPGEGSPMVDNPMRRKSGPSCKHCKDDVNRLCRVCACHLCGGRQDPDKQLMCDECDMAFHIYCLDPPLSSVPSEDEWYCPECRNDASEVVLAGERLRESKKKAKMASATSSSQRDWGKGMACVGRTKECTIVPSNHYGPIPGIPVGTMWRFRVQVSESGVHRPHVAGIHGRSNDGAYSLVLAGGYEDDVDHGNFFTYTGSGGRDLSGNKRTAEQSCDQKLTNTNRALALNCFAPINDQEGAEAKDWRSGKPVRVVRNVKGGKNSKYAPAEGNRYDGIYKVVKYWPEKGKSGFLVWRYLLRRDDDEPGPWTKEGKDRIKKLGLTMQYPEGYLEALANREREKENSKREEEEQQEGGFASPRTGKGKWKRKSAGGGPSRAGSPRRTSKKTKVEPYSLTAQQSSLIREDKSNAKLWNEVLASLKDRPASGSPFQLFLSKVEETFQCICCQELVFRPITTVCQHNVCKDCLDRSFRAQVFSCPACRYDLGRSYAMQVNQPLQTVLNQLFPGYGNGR
Take `CCOC(=O)[C@]12Cc3ccccc3[C@H]1N(C1CCCCC1)C(=O)c1cc(OC)ccc12`: the inhibition (commonly the relative decrease from the control value, in per cent) was -1.33%.
On to `Cc1ccccc1CCC[C@@H](CC1CCCCC1)CN(C)C(=O)Oc1ccccc1`, for which the inhibition was -0.75%.
Consider `CC(=CCOc1ccc2ccc(=O)oc2c1)C1=CC(=O)C(C)(C)O1`, for which the inhibition is 0.79%.
Consider `S=C(NCCc1ccccc1)N1Cc2cc(N3CCOCC3)ccc2-n2nncc2C1`, for which the inhibition was -3.2%.
As for `O=C1NC(=O)N(Cc2ccco2)C(=O)/C1=C\c1ccc(-c2ccc(F)cc2)o1`, the inhibition is 81.8% (active).
As to `CC(C)CN1CCN(Cc2ccccc2C(F)(F)F)CC1CCO` (stereo not given), the inhibition is -2.88%.
For `CC(C)c1ccc(OCC(=O)N2CCCN(C)CC2)cc1`, the inhibition was -1.28%.
In the case of `Cn1cc(C(=O)OCC(=O)N2CCCC2)c2ccccc21`, the inhibition is 73.7% (active).
As for `O=C1C2CCN(CC2)C1(CO)CO`, the inhibition was 0.15%.
Regarding `COc1ccc(N2C(=O)/C(=C/c3ccco3)C(=O)NC2=S)cc1`, the inhibition is 68.7% (active).
With `CO[C@H]([C@H](C)/C=C/N(C)C=O)[C@@H](C)C(=O)CC[C@H](C)[C@H](O)[C@H](C)[C@H]1OC(=O)/C=C/C(C)=C/[C@H](O)[C@H](OC)C[C@@H]2C=CC[C@@H](C[C@H](OC)[C@@]3(CO3)[C@@H](OC)C[C@@H](OC)[C@@H]1C)O2` the figure was -2.95%.
Regarding `CN(C)CCCN=Cc1c(O)n(Cc2ccco2)c(=O)[nH]c1=O`, the inhibition is 0.23%.
With `Cc1cc(C=C2C(=O)NC(=O)NC2=O)c(C)n1-c1ccncc1`, the inhibition was -7.92%.
As for `COP(=O)(Sc1ccccc1)C(Cc1ccccc1)NC(=O)OCc1ccccc1` (stereo not given), the inhibition is -3.61%.
Take `Cc1ccnc(-n2c(C)cc(/C=C3\C(=O)NC(=S)N(C)C3=O)c2C)c1`: the inhibition is 1.95%.
In the case of `NC(=O)Cn1cc(C(=O)c2ccccc2F)c2ccccc21`, the inhibition was -1.97%.
Turning to `Cc1cc(/C=C2/C(=O)NC(=O)N(Cc3ccco3)C2=O)c(C)n1-c1ccc(C(=O)O)cc1`, the inhibition was 78.5% (active).
With `CCOC(=O)C(O)(c1ccc(N=Cc2ccccc2O)c(C)c1)C(F)(F)F` (stereo not given) the figure was -1.83%.
In the case of `O=c1c2ccccc2nc(-c2ccc(Cl)cc2Cl)n1-c1ccncc1` it was -0.96%; in that of `CC(=O)Nc1ccccc1C(=O)OCC(=O)c1cccc2ccccc12`, 0.36%.
